Tau fluor cs: counter-screen for tau fibril formation inhibitors; AID 1463; Potency, µM (titrated, usually from 57.7 µM); tau K18 P301L Alexa594 fluorescence, heparin fibrillization; hit rate 0.93% among 280,000; note: nearly all actives have a fitted effect of over 55% in size
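Human K18 P301L tau (15 uM unlabeled plus 0.24 uM Alexa 594-labeled, final) in 100 mM sodium acetate pH 7 was mixed with compound and 20 uM heparin and incubated 6 hr at 37 C.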
Sfp PPTase inh: inhibitors of Bacillus subtilis Sfp phosphopantetheinyl transferase; Q9F4F7; Biochemical Sfp PPTase activity, qHTS; Potency, µM, hits mostly inhibitors; hit rate 3.5% among 310,000;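 note: the enzyme is Sfp with the accession as filed and its product quenches rhodamine fluorescence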
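Fluorescence-quenching assay: 15 nM Sfp-PPTase preincubated 15 min at room temperature with compound, then 5 uM rhodamine-CoA and 12.5 uM BHQ-2-labelled YbbR peptide added. Fluorescence (ex 525/em 598 nm) read at start and after 30 min; difference gives rate.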
Tau fibril ThT: tau fibrillization inhibition (ThT binding) | P10636 | hit rate 2.1% among 270,000 | recombinant tau K18 P301L (four-repeat tau fragment), heparin-induced fibrillization, ThT fluorescence | AID 1460 | Potency, µM (top dose mostly 57.4 µM), actives largely listed as inhibitors; note: nearly all actives have a fitted effect of over 55% in size
Target sequence (P10636 561-689 P618L limits assumed): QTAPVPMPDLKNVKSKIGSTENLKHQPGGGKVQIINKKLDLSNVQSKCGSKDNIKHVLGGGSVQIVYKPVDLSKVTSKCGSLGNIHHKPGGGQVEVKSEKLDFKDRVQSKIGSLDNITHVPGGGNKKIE
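In this qHTS, human K18 P301L tau is incubated with compound and heparin for 6 hr at 37 C, and Thioflavin T fluorescence then reports fibril load.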
Tau FP inhib: inhibitors of human tau fibril formation | P10636 | K18 P301L tau heparin fibrillization, Alexa594 FP, 6 h | Potency, µM (series often up to 57.7 µM), usual class: inhibitors | hit rate 0.39% among 280,000 | AID 1468; note: nearly all actives have a fitted effect of over 55% in size
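Recombinant K18 P301L […], labeled with Alexa 594 at 0.24 uM over 15 uM unlabeled; heparin inducer 20 uM final; 37 C, 6 hr; FP endpoint.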
Coupling enz: inhibits coupling enzyme system, counter-screen for aldolase hits. coupling enzyme system counterscreen, AmpLite Red fluorescence. hit rate 0.67% among 290,000. activity change, negative = inhibition, % at 58.2 µM, hits read low; in the data active = activity change below about -30%
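Activity here indicates interference with the coupling reaction, not aldolase inhibition. Compounds at 57.5 uM final met coupling enzymes for 10 min at RT; substrate and AmpLite Red detection followed, with a 525/598 nm fluorescence read after 20 min.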
Large screens that a line does not name were inactive; [ ] = another dose, or the depositor's remark. Hits are enriched below; roughly 5.2% of the tested compounds scored in any of these assays. Unless noted, calls come from the whole dose curve; as a rule, active = well fitted curve in the direction sought with a large enough effect; inconclusive = small, poorly fitted or top-dose-only effect, or another doubt; inactive = no such curve, though single readings can be large; an effect the other way counts as inactive or inconclusive.

CCOC(=O)c1ccc(NC(=O)c2cc3ccccc3o2)cc1	Tau fluor cs inconclusive, Sfp PPTase inh 79µM
Cc1ccc(NC(=S)N2CCOCC2)cc1	none
CCOC(=O)C1CCCN(C2=C(NS(=O)(=O)c3ccc(Br)cc3)C(=O)c3ccccc3C2=O)C1 (stereo not drawn)	Sfp PPTase inh inconclusive, Coupling enz -37.5 (no result: Tau fluor cs, Tau fibril ThT, Tau FP inhib)
O=C1Nc2ccc(NS(=O)(=O)c3cccs3)c3cccc1c23	Tau fibril ThT inconclusive, Coupling enz -56
COc1cc(/C=C/[N+](=O)[O-])ccc1OC(=O)c1cc2ccccc2oc1=O	Sfp PPTase inh 3.5µM (no result: Tau fluor cs, Tau fibril ThT, Tau FP inhib)
CCOC(=O)Cn1nnnc1CN(Cc1ccccc1)Cc1cc2cc(CC)ccc2[nH]c1=O	none
CC(C)CC(=O)NC(=S)Nc1sc2c(c1C(N)=O)CCC2	Tau FP inhib inconclusive
CCCNC(=O)c1c(C)nn(-c2cccc(C)c2)c1-n1cccc1	none (no result: Sfp PPTase inh, Coupling enz)
O=C1C(NS(=O)(=O)c2cccs2)=C(N2CCN(c3cccc(Cl)c3)CC2)C(=O)c2ccccc21	Tau fluor cs 8.91µM[quencher], Tau fibril ThT 3.98µM, Tau FP inhib inconclusive
CCC(=O)/C=C1/Sc2ccccc2N1CC	Sfp PPTase inh 28.2µM, Tau fibril ThT inconclusive
COC(=O)c1ccc(N2NC(=O)/C(=C/c3ccc(-c4ccc(Cl)c(C(=O)O)c4)o3)C2=O)cc1	Tau fluor cs inconclusive, Tau fibril ThT 6.31µM, Tau FP inhib inconclusive
O=C1N=C(N2CCN(c3ccccc3)CC2)S/C1=C/c1cccs1	Tau fibril ThT inconclusive
Cc1cc(C)c[n+](C2=C([O-])c3ccccc3C(=O)/C2=N\S(=O)(=O)c2cccs2)c1	none
COc1ccc(/C=C/c2nc(-c3ccccc3O)n[nH]2)cc1OC	Tau fluor cs 16µM[quencher], Tau FP inhib inconclusive
CCOC(=O)CSc1nc2ccc(N3CCOCC3)cc2c(=O)n1Cc1ccc2c(c1)OCO2	Tau fluor cs inconclusive, Tau fibril ThT inconclusive, Coupling enz -31
COc1ccc(OC)c(CNC(=O)c2cc3cc4ccc(OC)cc4nc3o2)c1	Tau fluor cs inconclusive, Tau FP inhib inconclusive (no result: Sfp PPTase inh, Coupling enz)
CCCC1OC2CC3C4CCC5=CC(=O)C=CC5(C)C4C(O)CC3(C)[C@]2(C(=O)CO)O1 (stereo partly drawn)	none
CC(=O)N1[C@H](C)C=C[C@]1(Cc1ccccc1)C(=O)NCc1ccc(C)o1	Sfp PPTase inh 22µM
CC[C@H](C)N(C)C(=O)c1cc2ccccc2c(-c2ccccc2Cl)n1	none
c1ccc2c(c1)nnn2Cc1nnc2sc(-c3ccncc3)nn12	Sfp PPTase inh 40µM
Cc1n[nH]c(=O)nc1N/N=C/c1ccc(O)c([N+](=O)[O-])c1	Sfp PPTase inh 56µM, Tau fibril ThT inconclusive
O=[N+]([O-])c1cc(C2Nc3cccc4cccc(c34)N2)ccc1Cl	Tau fluor cs 18µM[quencher], Sfp PPTase inh inconclusive, Tau fibril ThT 18µM, Tau FP inhib inconclusive
O=[N+]([O-])c1ccc(Nc2nc(N/N=C\c3ccc4c(c3)OCO4)nc(N3CCCCC3)n2)cc1	Tau fluor cs inconclusive, Tau fibril ThT 32µM
O=C1C(NS(=O)(=O)c2ccc(Br)cc2)=C(N2CCCCC2)C(=O)c2ccccc21	none (no result: Tau fluor cs, Tau fibril ThT, Tau FP inhib)
Oc1ccc2c(ccc3[nH]cnc32)c1	none
CC1=NN(c2ccc(Cl)c(C(=O)O)c2)C(=O)/C1=C\c1ccc(-c2ccc(C(=O)O)cc2)o1	Tau fibril ThT inconclusive
Cc1cccc(-c2c3c(=O)n(C)c(=O)n(C)c3cn2-c2ccccc2O)c1	Sfp PPTase inh 50µM, Coupling enz -39
CCc1ccc(C(=O)CSc2n[nH]c(C)n2)cc1	Sfp PPTase inh 56µM
Cc1nn(-c2ccccc2)c2[nH]c(=O)c(CNc3ccc(N4CCOCC4)cc3)cc12	Tau fluor cs inconclusive, Sfp PPTase inh 45µM, Tau fibril ThT 18µM, Tau FP inhib inconclusive
Cc1ccc(NC(=O)c2ccc(CNS(=O)(=O)c3ccc4c(c3)C(C)(C)C(=O)N4C)cc2)cc1F	none (no result: Sfp PPTase inh, Coupling enz)
Cc1cc(C)n(-c2ccc(N3CCOCC3)nn2)n1	none
Cc1ccc(CN(C)C(=O)c2cc(COc3ccc(F)cc3Cl)on2)o1	Sfp PPTase inh 35µM, Tau fibril ThT inconclusive
